Source: PubChem (NMMLSC)
Bcl-B Bim block: human Bim-Bcl-B interaction inhibition; inhibition, % at 10 µM; Q9HD36; bead-based flow cytometry, Bim peptide-Bcl-B binding; AID 951; 190,000 compounds, 0.073% hits;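 note: 0% = tracer peptide without compound and 100% = reference inhibitor peptide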
Target sequence (Q9HD36 whole entry, looked up): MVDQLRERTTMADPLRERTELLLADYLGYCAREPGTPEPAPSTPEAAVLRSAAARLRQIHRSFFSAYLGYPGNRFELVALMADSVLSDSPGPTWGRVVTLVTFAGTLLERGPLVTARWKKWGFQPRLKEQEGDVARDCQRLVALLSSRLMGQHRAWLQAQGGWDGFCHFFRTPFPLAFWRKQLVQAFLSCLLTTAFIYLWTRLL
Bim-Bfl-1: human Bim-Bfl-1 interaction inhibition | Q16548 | Bead-based flow cytometry, Bim-Bfl-1 binding inhibition | inhibition, % at 10 µM | 190,000 compounds, 0.12% hits;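 note: 0% = wells without compound plus tracer and 100% = blocker peptide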
Bim-Bcl-W: disrupts Bim peptide binding to human Bcl-W | inhibition, % at 10 µM | 190,000 compounds, 0.02% hits | Q92843 | bead-based flow cytometry | AID 952;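 note: 0% = bound tracer without compound and 100% = peptide blocker; higher means less fluorescent Bim peptide bound to Bcl-W beads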
Bcl-2 Bim block: inhibitors of Bim-Bcl-2 interaction, human. AID 950. Bead-based flow cytometry, Bim peptide-Bcl-2 binding. 190,000 compounds, 0.06% hits. P10415. inhibition, % at 10 µM; in the data active = inhibition above about 40%;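 note: 0% = no compound wells with probe peptide and 100% = reference peptide inhibitor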
Bim-Bcl-XL: disrupts Bim peptide binding to human Bcl-XL; inhibition, % at 10 µM; bead flow cytometry, fluorescence; Q07817; 190,000 compounds, 0.04% hits
Bim-BclXL dose: Bim-Bcl-XL interaction regulation, dose confirmation; shares compounds with Bim-Bfl-1; bead-based flow cytometry, Bim-Bcl-XL binding; inhibition of binding at 100 µM; 40 tested, under 10 active; AID 2084; call rule not given here
Starred values were filed as active, the others as inactive; · = no result shown. A selection: hits, their analogues and other compounds. The true share with any hit is near 0.18%. Cut-off read from the data, not from the text of the source, unless noted: active = inhibition above about 40%.

SMILES | Bcl-B Bim block | Bim-Bfl-1 | Bim-Bcl-W | Bcl-2 Bim block | Bim-Bcl-XL | Bim-BclXL dose
O=[N+]([O-])c1c(NCCCO)cc(Sc2nc3ccccc3s2)c2nonc12 | 3 | 61* | 8 | 8 | 1 | -1
O=C1C(Cl)=C(N2CCN(c3ccccc3[N+](=O)[O-])CC2)C(=O)c2ccccc21 | -17 | 68* | 27 | 15 | 1 | 4.3
Cc1ccc(Nc2nc(-c3c(C)nc4ncccn34)cs2)cc1 | 6 | -1 | 16 | -5 | 13 | ·
O=C(NCc1ccccc1)c1ccc2nc(-c3ccco3)c(-c3ccco3)nc2c1 | 5 | 43* | 19 | 17 | 7 | 15
O=C1N=C(N2CCOCC2)S/C1=C/c1ccc(-c2ccc(F)cc2)o1 | -2 | 7 | 2 | 3 | 0 | ·
COc1ccc(N2C(=O)C(Cl)=C(NC3C(=O)N(c4ccccc4)N(C)C3C)C2=O)cc1 (configuration not stated) | · | · | · | · | · | -3.9
CC(=O)c1ccc2c(c1)C1C=CCC1C(c1ccncc1)N2 (configuration not stated) | 13 | 27 | 16 | 11 | 5 | ·
O=C(Cc1ccc(Cl)cc1)Nc1ccc(N2CCCC2)cc1 | -5 | -11 | 0 | -2 | 0 | ·
COc1ccc(N2C(=S)NC3N2C(=S)NC3(C)c2ccccc2)cc1 (configuration not stated) | -20 | 1 | 6 | -2 | 0 | ·
Oc1ccc(NCc2ccccc2OCc2ccccc2)cc1 | -10 | 34 | 16 | 11 | 1 | -0.78
CC(=O)NN1C(=O)/C(=C/c2ccc(C(C)C)cc2)SC1=S | -7 | -1 | -2 | -3 | -5 | ·
CCN(CC)S(=O)(=O)c1ccc(NC(=O)COC(=O)c2ccc(NC(=O)CC#N)cc2)cc1 | -3 | -8 | 0 | -4 | -3 | ·
COc1ccc(N2C(=O)C(Cl)=C(Oc3cccc(OC)c3)C2=O)cc1 | -39 | 43* | 0 | 2 | -8 | -8.2
Cc1nnc(Sc2cc(NCCO)c([N+](=O)[O-])c3nonc23)s1 | 0 | 55* | 14 | 12 | 3 | 8.4
Cc1nnc(Sc2cc(NCCCO)c([N+](=O)[O-])c3nonc23)s1 | 5 | 29 | 5 | 6 | 1 | ·
